Assay [1] concerns the target human RAR-related Orphan Receptor beta (RORb), RORB (gene 6096) (UniProt Q92753). Briefly: ATG_RORb_TRANS: Attagene TRANS-FACTORIAL HepG2 Assay for human RAR-related Orphan Receptor beta (RORb) (AID 2283010; active = hit-call score of the fitted dose curve at least 0.9, where 1 is the maximum). The method, boiled down: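 In this TRANS-format test, human HepG2 cells express chimeric NR-Gal4 fusion proteins driving GAL4-UAS reporters. After 24 h dosing, reporter transcripts are measured by fluorescent RT-PCR/capillary electrophoresis, with DMSO as negative control.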

In assay [2] the target is human Retinoid X Receptor beta (RXRb), RXRB (gene 6257) (UniProt P28702). Kind of assay: ATG_RXRb_TRANS: Attagene TRANS-FACTORIAL HepG2 Assay for human Retinoid X Receptor beta (RXRb) (AID 2283013; active = hit-call score of the fitted dose curve at least 0.9, where 1 is the maximum). A digest of the protocol: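 Multiplexed TRANS reporter assay in HepG2; 24 h dosing; reporter mRNA by RT-PCR/CE fluorescence; gain-of-signal relative to DMSO.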
human Retinoid X Receptor beta (RXRb), RXRB (gene 6257), sequence (P28702 whole entry, looked up): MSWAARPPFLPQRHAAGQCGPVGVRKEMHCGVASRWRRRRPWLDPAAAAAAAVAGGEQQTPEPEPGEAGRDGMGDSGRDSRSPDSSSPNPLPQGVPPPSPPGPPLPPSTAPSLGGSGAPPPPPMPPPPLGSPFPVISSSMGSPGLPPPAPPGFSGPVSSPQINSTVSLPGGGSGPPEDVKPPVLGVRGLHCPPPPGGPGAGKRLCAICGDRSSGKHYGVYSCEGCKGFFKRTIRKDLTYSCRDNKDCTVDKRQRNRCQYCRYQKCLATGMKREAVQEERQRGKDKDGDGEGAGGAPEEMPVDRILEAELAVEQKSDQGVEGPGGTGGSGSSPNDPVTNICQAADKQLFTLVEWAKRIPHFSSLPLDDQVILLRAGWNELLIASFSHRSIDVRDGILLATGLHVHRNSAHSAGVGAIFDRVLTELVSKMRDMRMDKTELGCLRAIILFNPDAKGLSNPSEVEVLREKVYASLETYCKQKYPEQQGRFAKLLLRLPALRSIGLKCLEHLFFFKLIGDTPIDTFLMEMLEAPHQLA
The target in assay [3] is human Thyroid Receptor alpha (THRa1), THRA (gene 7067) (UniProt P10827). Briefly: ATG_THRa1_TRANS: Attagene TRANS-FACTORIAL HepG2 Assay for human Thyroid Receptor alpha (THRa1) (AID 2283014; active = hit-call score of the fitted dose curve at least 0.9, where 1 is the maximum). A digest of the protocol: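 Reporter transcript induction, read by capillary electrophoresis of 6-FAM-labelled RT-PCR products, reflects activity of a transfected THRa1-Gal4 fusion in HepG2 liver cells. Cells were dosed for 24 h; activity was fitted in the positive direction against DMSO.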
human Thyroid Receptor alpha (THRa1), THRA (gene 7067), sequence (P10827 whole entry, looked up, the tested form may be a part): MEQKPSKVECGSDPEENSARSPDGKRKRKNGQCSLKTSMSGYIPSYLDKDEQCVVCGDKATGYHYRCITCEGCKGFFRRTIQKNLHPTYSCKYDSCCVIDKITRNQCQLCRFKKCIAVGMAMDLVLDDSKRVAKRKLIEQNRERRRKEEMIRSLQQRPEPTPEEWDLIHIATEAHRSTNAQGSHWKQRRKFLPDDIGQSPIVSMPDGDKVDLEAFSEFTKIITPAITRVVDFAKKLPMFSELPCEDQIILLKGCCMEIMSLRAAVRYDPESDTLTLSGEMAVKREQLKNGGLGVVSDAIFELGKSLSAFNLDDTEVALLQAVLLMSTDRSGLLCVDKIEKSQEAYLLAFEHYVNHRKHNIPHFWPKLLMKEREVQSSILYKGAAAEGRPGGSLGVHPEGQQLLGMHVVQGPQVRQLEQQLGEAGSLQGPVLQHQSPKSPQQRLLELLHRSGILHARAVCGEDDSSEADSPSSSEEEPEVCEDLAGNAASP

Read-out in assay [4]: E-selectin (Homo sapiens) (UniProt P16581)
Briefly: BSK_3C_Eselectin: BioMAP Diversity Plus: 3C Assay for Eselectin Biomarker Activity (AID 2283015).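 For outcome: cell surface E-selectin protein quantified by ELISA 24 h after dosing.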 The conditions noted are these: primary human endothelial cells (HUVEC); actives raise or lower the signal. The method, boiled down:
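ELISA read-out of E-selectin on endothelial monolayers after 24 h chemical treatment. Human umbilical vein primary cells served as the system, with DMSO defining baseline activity for bidirectional fitting.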

Read-out in assay [5]: Interleukin-1 alpha (IL1a), IL1A (gene 3552)
Kind of assay: BSK_BE3C_IL1a: BioMAP Diversity Plus: BE3C Assay for Interleukin-1 alpha (IL1a) Biomarker Activity (AID 2283016). As to conditions: primary human bronchial epithelial cells; actives raise or lower the signal. A digest of the protocol:
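Cultures of primary human bronchial epithelial cells receive test chemical. After 24 h, IL-1a is quantified by ELISA, while parallel wells are fixed in TCA and SRB-stained for total protein. Changes in either direction are fitted relative to DMSO.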

Read-out in assay [6]: Monocyte Chemoattractant Protein-1 (MCP1), CCL2 (gene 6347)
Briefly: BSK_3C_MCP1: BioMAP Diversity Plus: 3C Assay for Monocyte Chemoattractant Protein-1 (MCP1) Biomarker Activity (AID 2283017). As to conditions: primary human endothelial cells (HUVEC); actives raise or lower the signal. A digest of the protocol:
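ELISA read-out of MCP-1 from human umbilical vein endothelial cell cultures harvested 24 h post-dosing. Gain or loss of signal was fitted relative to DMSO.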

Read-out in assay [7]: Monocyte Chemoattractant Protein-1 (MCP1), CCL2 (gene 6347)
Briefly: BSK_4H_MCP1: BioMAP Diversity Plus: 4H Assay for Monocyte Chemoattractant Protein-1 (MCP1) Biomarker Activity (AID 2283018). The conditions noted are these: primary human endothelial cells (HUVEC); actives raise or lower the signal. A digest of the protocol:
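Readout: MCP-1 ELISA on compound-treated HUVEC, sampled 24 h post-dosing. Baseline and negative control DMSO; bidirectional fit. Overt toxicity checked alongside by sulforhodamine B protein staining at time of biomarker measurement.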

Read-out in assay [8]: Human Leukocyte Antigen - DR isotype (HLADR), HLA-DRA (gene 3122)
Briefly: BSK_3C_HLADR: BioMAP Diversity Plus: 3C Assay for Human Leukocyte Antigen - DR isotype (HLADR) Biomarker Activity (AID 2283019). As to conditions: primary human endothelial cells (HUVEC); actives raise or lower the signal. A digest of the protocol: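 ELISA readout of surface HLA-DR on human umbilical vein endothelium, taken 24 h after chemical treatment. Gain- and loss-of-signal were both fitted relative to DMSO.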

Read-out in assay [9]: Interleukin-8 (IL8), CXCL8 (gene 3576)
Briefly: BSK_3C_IL8: BioMAP Diversity Plus: 3C Assay for Interleukin-8 (IL8) Biomarker Activity (AID 2283020). The conditions noted are these: primary human endothelial cells (HUVEC); actives raise or lower the signal. A digest of the protocol:
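Human vascular endothelial cells (umbilical vein) in the 3C system; IL-8 level detected by ELISA at 24 h post-dose, with DMSO as baseline.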

Read-out in assay [10]: Monokine induced gamma interferon (MIG), CXCL9 (gene 4283)
Kind of assay: BSK_3C_MIG: BioMAP Diversity Plus: 3C Assay for Monokine induced gamma interferon (MIG) Biomarker Activity (AID 2283021).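 For AC50: MIG protein level measured by immunoassay in the treated endothelial cultures.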 As to conditions: primary human endothelial cells (HUVEC); actives raise or lower the signal. The method, boiled down:
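After 24 h of treatment, human umbilical vein endothelial cultures (3C system) had their MIG biomarker level determined by ELISA, with DMSO serving as negative control.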

Assay [11] deals with human Vitamin D Receptor (VDR), VDR (gene 7421) (UniProt P11473). Briefly: ATG_VDR_TRANS: Attagene TRANS-FACTORIAL HepG2 Assay for human Vitamin D Receptor (VDR) (AID 2283022; active = hit-call score of the fitted dose curve at least 0.9, where 1 is the maximum). A digest of the protocol:
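Steps: transfect HepG2 with GAL4-UAS-driven reporter constructs; dose compounds 24 h; isolate RNA, reverse-transcribe, PCR-amplify with 6-FAM-labelled primer extension and HpaI digestion; quantify fragments by capillary electrophoresis relative to DMSO.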

Assay [12] is described as follows: BSK_3C_SRB: Viability Assessment in the BioMAP Diversity Plus: 3C Assay (AID 2283023).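 Note: fitted both ways against DMSO so a hit may be signal rise or drop.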 As to conditions: primary human endothelial cells (HUVEC). The method, boiled down:
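Absorbance at 560 nm of sulforhodamine B-stained (0.1%) total protein served as a cytotoxicity readout in human umbilical vein endothelial cells, 24 h after chemical treatment. Signal was fitted bidirectionally relative to DMSO.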

Read-out in assay [13]: Matrix Metallopeptidase 1 (MMP1), MMP1 (gene 4312)
Kind of assay: BSK_BE3C_MMP1: BioMAP Diversity Plus: BE3C Assay for Matrix Metallopeptidase 1 (MMP1) Biomarker Activity (AID 2283024). As to conditions: primary human bronchial epithelial cells; actives raise or lower the signal. The method, boiled down:
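Dose cells, wait 24 h, run MMP1 ELISA; cells are human bronchial epithelial primaries. Both increases and decreases relative to DMSO counted.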

Assay [14] in a line: BSK_3C_Vis: BioMAP Diversity Plus: 3C Assay for Morphology Visualization (AID 2283025).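 For AC50: light microscopy image of cell morphology used as background control.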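 Note: fitted both ways so gain or loss versus DMSO counts.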 The conditions noted are these: primary human endothelial cells (HUVEC). The method, boiled down: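 Endothelial cells from human umbilical vein were treated with test chemicals for 24 h and inspected by light microscopy for changes in cell conformation.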
Read-out in assay [15]: Pselectin, SELP (gene 6403)
Kind of assay: BSK_4H_Pselectin: BioMAP Diversity Plus: 4H Assay for Pselectin Biomarker Activity (AID 2283026). The conditions noted are these: primary human endothelial cells (HUVEC); actives raise or lower the signal. The method, boiled down: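 Human vascular endothelium from umbilical vein; P-selectin measured by ELISA at 24 h post-dose, with cytotoxicity checked by sulforhodamine B total-protein staining in parallel cultures (0.1% SRB after 10% TCA fixation, read at 560 nm).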

Assay [16] is described as follows: BSK_4H_SRB: Viability Assessment in the BioMAP Diversity Plus: 4H Assay (AID 2283027).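 For AC50: curves fitted both ways versus DMSO so AC50 may be loss or gain.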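 Note: cells exposed to compound for 24 h before staining.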 As to conditions: primary human endothelial cells (HUVEC). A digest of the protocol: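 Human umbilical vein endothelial cells, 24 h after chemical dosing; total protein measured by 0.1% sulforhodamine B staining after 10% TCA fixation, read at 560 nm. Bidirectional fitting against DMSO.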

A short description of assay [17]: BSK_BE3C_SRB: Viability Assessment in the BioMAP Diversity Plus: BE3C Assay (AID 2283028).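 For AC50: fitted both ways so AC50 may mark signal gain or loss versus DMSO.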 As to conditions: primary human bronchial epithelial cells. A digest of the protocol: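 Cells (human bronchial epithelial, primary) are treated with chemicals, and after 24 h the parallel cultures are fixed in 10% TCA. These are then stained with 0.1% SRB and read at 560 nm. Gain or loss of signal is fitted relative to DMSO.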

Read-out in assay [18]: Thrombomodulin, THBD (gene 7056)
Briefly: BSK_3C_Thrombomodulin: BioMAP Diversity Plus: 3C Assay for Thrombomodulin Biomarker Activity (AID 2283029). As to conditions: primary human endothelial cells (HUVEC); actives raise or lower the signal. The method, boiled down: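 Thrombomodulin ELISA, human primary HUVEC, 24 h post-dose; data fitted in both directions relative to DMSO.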

The target in assay [19] is Retinoic acid receptor RXR-alpha (Homo sapiens) (UniProt P19793). Briefly: ATG_RXRa_TRANS: Attagene TRANS-FACTORIAL HepG2 Assay for human Retinoid X Receptor alpha (RXRa) (AID 2283012; active = hit-call score of the fitted dose curve at least 0.9, where 1 is the maximum). A digest of the protocol:
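Cells (HepG2) carried transiently transfected GAL4-responsive reporter units. Following a 24 h chemical incubation, reporter mRNA induction was read via RT-PCR fragment analysis; DMSO served as negative control and baseline.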

For orientation: AC50 means the concentration giving half of the maximal activity seen.

The structures appear in SMILES notation. Several values for one entry are separate records, joined by “and”; a condition that tells them apart may be missing. Identical values can stand only once. Results filed as inconclusive are left out. The source holds several records for some structures; these can differ, active in one and inactive in another. Activity calls are given as the source filed them. Rule for the calls, unless noted: active = hit-call score of the fitted dose curve at least 0.9, where 1 is the maximum; inactive = score below 0.9.

E-selectin (Homo sapiens), sequence (P16581 whole entry, looked up): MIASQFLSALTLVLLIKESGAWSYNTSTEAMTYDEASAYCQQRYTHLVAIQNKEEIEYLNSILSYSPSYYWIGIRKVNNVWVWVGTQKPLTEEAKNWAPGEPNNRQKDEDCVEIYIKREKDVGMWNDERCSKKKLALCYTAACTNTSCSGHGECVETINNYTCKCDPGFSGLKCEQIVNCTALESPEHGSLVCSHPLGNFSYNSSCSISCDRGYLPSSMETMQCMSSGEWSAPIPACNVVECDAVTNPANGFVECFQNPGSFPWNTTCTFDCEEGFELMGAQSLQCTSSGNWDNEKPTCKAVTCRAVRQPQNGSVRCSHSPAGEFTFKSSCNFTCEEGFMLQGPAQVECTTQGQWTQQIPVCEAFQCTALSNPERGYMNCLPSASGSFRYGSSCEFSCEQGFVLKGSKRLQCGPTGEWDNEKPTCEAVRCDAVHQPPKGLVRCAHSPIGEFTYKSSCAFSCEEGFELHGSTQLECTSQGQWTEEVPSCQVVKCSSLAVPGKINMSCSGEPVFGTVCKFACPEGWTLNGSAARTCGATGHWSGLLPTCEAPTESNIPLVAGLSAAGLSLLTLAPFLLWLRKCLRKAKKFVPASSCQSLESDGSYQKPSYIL
Retinoic acid receptor RXR-alpha (Homo sapiens), sequence (P19793 whole entry, looked up, the tested form may be a part): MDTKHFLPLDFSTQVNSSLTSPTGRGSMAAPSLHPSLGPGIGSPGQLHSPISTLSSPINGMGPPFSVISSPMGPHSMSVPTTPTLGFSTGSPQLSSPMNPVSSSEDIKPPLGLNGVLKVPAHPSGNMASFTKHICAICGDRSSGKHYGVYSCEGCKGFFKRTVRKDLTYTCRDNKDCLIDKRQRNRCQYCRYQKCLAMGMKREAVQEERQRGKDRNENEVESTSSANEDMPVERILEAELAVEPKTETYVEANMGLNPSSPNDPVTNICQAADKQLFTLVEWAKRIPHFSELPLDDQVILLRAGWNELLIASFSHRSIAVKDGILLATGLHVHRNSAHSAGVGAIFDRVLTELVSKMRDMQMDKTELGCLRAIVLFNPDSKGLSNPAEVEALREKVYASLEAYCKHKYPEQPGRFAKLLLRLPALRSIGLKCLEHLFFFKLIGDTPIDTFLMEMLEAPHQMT
human RAR-related Orphan Receptor beta (RORb), RORB (gene 6096), sequence (Q92753 whole entry, looked up, the tested form may be a part): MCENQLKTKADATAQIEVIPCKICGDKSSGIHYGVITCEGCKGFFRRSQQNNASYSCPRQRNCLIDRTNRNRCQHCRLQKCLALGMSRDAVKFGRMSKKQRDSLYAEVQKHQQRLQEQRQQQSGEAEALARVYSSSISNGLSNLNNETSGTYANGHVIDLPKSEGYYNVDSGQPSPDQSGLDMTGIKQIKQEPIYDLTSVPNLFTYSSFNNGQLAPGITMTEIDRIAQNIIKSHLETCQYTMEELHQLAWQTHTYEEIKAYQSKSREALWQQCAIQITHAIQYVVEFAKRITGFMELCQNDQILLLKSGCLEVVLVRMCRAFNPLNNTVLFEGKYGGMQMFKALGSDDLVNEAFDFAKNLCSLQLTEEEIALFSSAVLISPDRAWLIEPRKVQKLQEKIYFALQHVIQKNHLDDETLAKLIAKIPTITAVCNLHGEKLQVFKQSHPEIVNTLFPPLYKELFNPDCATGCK
human Vitamin D Receptor (VDR), VDR (gene 7421), sequence (P11473 whole entry, looked up, the tested form may be a part): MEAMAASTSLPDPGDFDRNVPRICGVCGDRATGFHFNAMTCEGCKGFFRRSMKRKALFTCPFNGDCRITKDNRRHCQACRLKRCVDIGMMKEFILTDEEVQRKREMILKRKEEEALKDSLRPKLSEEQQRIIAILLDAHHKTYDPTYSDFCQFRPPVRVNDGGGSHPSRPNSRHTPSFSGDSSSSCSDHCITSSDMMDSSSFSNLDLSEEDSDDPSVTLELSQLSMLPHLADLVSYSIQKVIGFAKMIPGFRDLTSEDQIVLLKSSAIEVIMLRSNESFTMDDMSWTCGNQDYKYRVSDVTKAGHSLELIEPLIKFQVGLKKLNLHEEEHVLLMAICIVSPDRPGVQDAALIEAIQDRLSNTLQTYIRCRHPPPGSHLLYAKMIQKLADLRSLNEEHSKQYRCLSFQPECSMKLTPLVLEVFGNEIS

`CN(C)C(=O)Cl`: the call in assay [1], in [2], in [3], in [4], in assay [5] and in [6] was inactive. The outcome in assay [7], in assay [8], in [9], in assay [10], in [11] and in [12] was inactive. In addition, the result in [13], in [14], in [15], in [16], in assay [17] and in assay [18] was inactive.

For the compound `ClC(Cl)c1ccccc1`, the compound was classed as inactive in assay [1], in assay [19], in assay [3], in [4], in [5] and in assay [6]. Also, the result in [7], in assay [8], in [9], in assay [10], in [12] and in assay [13] was inactive. Further, the outcome in assay [14], in assay [15], in assay [16], in assay [17] and in assay [18] was inactive.

As for `CC(Cl)CN(C)C` (centres undefined), the outcome in assay [1], in assay [19], in assay [4], in [5], in [7] and in assay [9] was inactive. Also, the result in [10], in assay [11], in [12], in assay [13], in assay [14] and in assay [16] was inactive. In addition, the result in assay [17] and in assay [18] was inactive. In addition, in assay [8], the AC50 was 7.97 µM (active).

Consider `OCC(F)(F)OC(F)(F)C(F)(F)OC(F)(F)C(F)(F)OC(F)(F)F`, for which the outcome in [1], in assay [19], in [5], in assay [7], in assay [11] and in assay [13] was inactive. Besides, the result in assay [17] and in assay [18] was inactive. Further, the AC50 in assay [4] was 46.3 µM (active) and 55.2 µM (active); in assay [6] it was 45.4 µM (active) and 14.5 µM (active); in assay [7], 45.4 µM (active); in assay [8], 31.5 µM (active) and 49.7 µM (active); in assay [9], 40.7 µM (active) and 42.9 µM (active); in assay [10], 38.9 µM (active) and 48.5 µM (active). In addition, the half-maximal activity concentration (AC50) in [12] is 25.7 µM (active) and 49.8 µM (active); in assay [15] it was 52.2 µM (active) and 44.9 µM (active); in assay [16] it was 47.5 µM (active) and 18.3 µM (active).

For the compound `COC(=O)C(F)(F)C(F)(F)OC(F)(C(F)(F)F)C(F)(F)OC(F)=C(F)F` (centres undefined), the compound was classed as inactive in [1], in assay [19], in assay [3], in assay [4], in [5] and in [6]. The result in [7], in assay [8], in [9], in assay [10], in [11] and in assay [12] was inactive. For the same compound, the result in [15], in [16], in assay [17] and in assay [18] was inactive. For the same compound, the AC50 in assay [2] was 31.8 µM (active) and 41.3 µM (active) and 28.2 µM (active); in [13], 1.48 µM (active) and 2.55 µM (active).

As for `O=C(O)C(F)(OC(F)(F)C(F)(F)C(F)(F)F)C(F)(F)F` (centres undefined), the call in [1], in assay [19], in assay [4], in assay [5], in assay [6] and in assay [7] was inactive. Also, the result in assay [8], in assay [9], in [10], in assay [11], in [12] and in [13] was inactive. In addition, the outcome in assay [16], in assay [17] and in [18] was inactive. Moreover, the AC50 in assay [6] was 49.3 µM (active); in [9], 5.95 µM (active); in [13] it was 10.7 µM (active).

On to `ClC(Cl)=C(c1ccc(Cl)cc1)c1ccccc1Cl`, for which the result in assay [1], in assay [19], in assay [11], in assay [13] and in [18] was inactive. The AC50 was 27.7 µM (active) in assay [2]; 20 µM (active) in assay [4]; 14.2 µM (active) in [5]; 5.93 µM (active) in assay [7]; 10.4 µM (active) in [8]; 11.8 µM (active) in [9]. The AC50 in assay [10] is 29.2 µM (active); in assay [12] it was 7.99 µM (active); in [14], 14.4 µM (active); in assay [16] it was 12.6 µM (active); in assay [17], 10.5 µM (active).

For the origin of these results see PubChem BioAssay (EPA / NIEHS).
